Experiments:
[1] = tested on: Vero E6 infected with SARS-CoV-2; experiment: inhibition of SARS-CoV-2 cytopathic effect; higher = more antiviral protection, active = above 15; details: 48 h
[2] = tested on: Vero E6 infected with SARS-CoV-2; experiment: morphology score (similarity to uninfected cells); higher = more like uninfected cells; details: 24 h

| SMILES | inhibition of SARS-CoV-2 cytopathic effect ([1]; 1 nM) | inhibition of SARS-CoV-2 cytopathic effect ([1]; 8.33 nM) | inhibition of SARS-CoV-2 cytopathic effect ([1]; 100 nM) | inhibition of SARS-CoV-2 cytopathic effect ([1]; 833.33 nM) | inhibition of SARS-CoV-2 cytopathic effect ([1]; 10000 nM) | morphology score [2] |
| --- | --- | --- | --- | --- | --- | --- |
| Cc1sc2c(c1C)C(c1ccc(Cl)cc1)=N[C@@H](CC(=O)Nc1ccc(O)cc1)c1nnc(C)n1-2 | 1.01% (inactive) | 0.43% (inactive) | -1.47% (inactive) | -3.68% (inactive) | -9.86% (inactive) |  |
| C[C@@H](O)[C@H]1C(=O)N2C(C(=O)O)=C(SCCNC=N)C[C@H]12 [imipenem] | 2.08% (inactive) | 10% (inactive) | 9.32% (inactive) | 2.66% (inactive) | 4.17% (inactive) |  |
| Cc1[nH]c(=O)c(C#N)cc1-c1ccc2nccn2c1 [olprinone] | -2.15% (inactive) | 1.36% (inactive) | 0.52% (inactive) | 0.56% (inactive) | -0.84% (inactive) |  |
| CC(=O)OCC(=O)[C@@]1(OC(C)=O)[C@@H](C)C[C@H]2[C@@H]3C[C@H](F)C4=CC(=O)C=C[C@]4(C)[C@@]3(F)[C@@H](O)C[C@@]21C [diflorasone-diacetate] | 3.78% (inactive) | 2.43% (inactive) | 1.22% (inactive) | 0.13% (inactive) | 1.53% (inactive) |  |
| CCOC(=O)COc1ccc2c(=O)cc(-c3ccccc3)oc2c1 [efloxate] | -1.98% (inactive) | 0.67% (inactive) | 0.32% (inactive) | -1.24% (inactive) | -0.78% (inactive) |  |
| NCCCC[C@H](NC(=O)[C@@H]1CCCN1C(=O)[C@@H]1CSSC[C@H](NC(=O)CNC(=O)CNC(=O)CN)C(=O)N[C@@H](Cc2ccc(O)cc2)C(=O)N[C@@H](Cc2ccccc2)C(=O)N[C@@H](CCC(N)=O)C(=O)N[C@@H](CC(N)=O)C(=O)N1)C(=O)NCC(N)=O [terlipressin] | 2.67% (inactive) | 0.07% (inactive) | 0.5% (inactive) | -0.07% (inactive) | 0.72% (inactive) |  |
| COC(=O)C1=C(C)NC(C)=C(C(=O)OC/C=C/c2ccccc2)C1c1cccc([N+](=O)[O-])c1 (stereo unspecified) [pranidipine] | 1.87% (inactive) | 0.47% (inactive) | -0.57% (inactive) | 1.4% (inactive) | 8.67% (inactive) |  |
| S=C(NCc1ccc2c(c1)OCO2)N1CCN(c2ncnc3c2oc2ccccc23)CC1 [amuvatinib] | 3.11% (inactive) | -0.46% (inactive) | 1.46% (inactive) | 2.33% (inactive) | -1.9% (inactive) |  |
| Cc1cccc2c1CC[C@H](CN1CCC(c3c(Cl)cccc3Cl)CC1)C[C@@H]2O | -2.92% (inactive) | 0.72% (inactive) | 4.25% (inactive) | 1.11% (inactive) | -8.51% (inactive) |  |
| O=C(O)c1cccnc1C(=O)O [quinolinic-acid] | 1.12% (inactive) | -1.19% (inactive) | 0.73% (inactive) | -1.65% (inactive) | -4.35% (inactive) |  |
| CC(C)[C@@H](CN1CC[C@@](C)(c2cccc(O)c2)[C@@H](C)C1)NC(=O)[C@H]1Cc2ccc(O)cc2CN1 | -0.76% (inactive) | 1.45% (inactive) | -1.62% (inactive) | -1.16% (inactive) | -4.59% (inactive) |  |
| CC(O)Cn1cnc2c1c(=O)n(C)c(=O)n2C (stereo unspecified) [Proxyphylline] | -1.14% (inactive) | -0.86% (inactive) | -0.81% (inactive) | -0.51% (inactive) | 0.19% (inactive) |  |
| COc1ccc(CCC(=O)Nc2nc3ccc(Cl)cc3s2)cc1OC | -2.56% (inactive) | -3.14% (inactive) | -2.66% (inactive) | 0.12% (inactive) | 0.38% (inactive) |  |
| CN(C)C(=O)[C@H](O)[C@H](Cc1ccccc1)NC(=O)c1cc2cc(Cl)ccc2[nH]1 | 0.8% (inactive) | -0.29% (inactive) | -0.45% (inactive) | 1.2% (inactive) | 4.47% (inactive) |  |
| c1ccc2[nH]c(-c3cscn3)nc2c1 [tiabendazole] | 2.1% (inactive) | 1.24% (inactive) | -0.24% (inactive) | 0.7% (inactive) | -0.19% (inactive) |  |
| C[C@]12CC[C@H]3[C@@H](CCC4=CC(=O)CC[C@@]43C)[C@@H]1CC[C@@H]2O (10 µM) |  |  |  |  |  | -0.0371 |
| C=C[C@]1(C)CC[C@@H](C(=C)C)C[C@H]1C(=C)C [beta-elemene] | 2.14% (inactive) | 1.03% (inactive) | 0.39% (inactive) | 0.7% (inactive) | 0.82% (inactive) |  |
| CN(C)CCCO[C@@H]1[C@H]2OC(C)(C)O[C@H]2O[C@@H]1[C@H](O)CO [amiprilose] | -4.79% (inactive) | -3.54% (inactive) | -5.54% (inactive) | -4.16% (inactive) | -1.28% (inactive) |  |
| CC1CCc2c(N3CCC(O)CC3)c(F)cc3c(=O)c(C(=O)O)cn1c23 (stereo unspecified) [nadifloxacin] | 3.29% (inactive) | 1.42% (inactive) | 0.26% (inactive) | 3.52% (inactive) | 2.69% (inactive) |  |
| O=C(CCN1CCN(C(=O)OCc2cc(Cl)cc(Cl)c2)CC1)c1ccc2[nH]c(=O)oc2c1 | 3.18% (inactive) | 5.29% (inactive) | 2.77% (inactive) | 4.56% (inactive) | 1.71% (inactive) |  |

— the supplement of paper PMC13380429
